Consider seven molecules from PubChem BioAssay (EPA / NIEHS).

The structures appear in SMILES notation. Records with an inconclusive call do not appear. Activity calls are given as the source filed them. How the source made its calls, unless noted: active means hit-call score of the fitted dose curve at least 0.9, where 1 is the maximum; inactive means score below 0.9.

Assay [1] addresses Retinoic acid receptor RXR-alpha (Homo sapiens) (UniProt P19793). The experiment in a line: OT_NURR1_NURR1RXRa_1440: Odyssey Thera (OT) 24-hour HEK293T Protein Complementation Assay for Nurr1/retinoid X receptor (RXR) (AID 2283386; active means hit-call score of the fitted dose curve at least 0.9, where 1 is the maximum). Summed up:
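HEK293T cells were dosed with compound and read 24 h later by fluorescence intensity in a protein-fragment complementation format, where Nurr1–RXRα interaction reconstitutes a split reporter. Activity was fitted as gain of signal relative to DMSO baseline.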

Assay [2] deals with Peroxisome proliferator-activated receptor gamma (Homo sapiens) (UniProt P37231). The experiment in a line: OT_PPARg_PPARgSRC1_1440: Odyssey Thera (OT) 24-hour Protein-Complementation Assay for Peroxisome Proliferator-activated Receptor Gamma/ SRC-1 Co-activator (AID 2283388; active means hit-call score of the fitted dose curve at least 0.9, where 1 is the maximum). Summed up: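 HEK293T transiently transfected with PPARg/SRC-1 split-Venus YFP fusions 48 h before dosing, then treated 24 h at 37C. Fixed cells imaged; nuclear/cytoplasmic 488 nm fluorescence ratio, gain of signal versus DMSO.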
Peroxisome proliferator-activated receptor gamma (Homo sapiens), sequence (P37231 whole entry, looked up, the tested form may be a part): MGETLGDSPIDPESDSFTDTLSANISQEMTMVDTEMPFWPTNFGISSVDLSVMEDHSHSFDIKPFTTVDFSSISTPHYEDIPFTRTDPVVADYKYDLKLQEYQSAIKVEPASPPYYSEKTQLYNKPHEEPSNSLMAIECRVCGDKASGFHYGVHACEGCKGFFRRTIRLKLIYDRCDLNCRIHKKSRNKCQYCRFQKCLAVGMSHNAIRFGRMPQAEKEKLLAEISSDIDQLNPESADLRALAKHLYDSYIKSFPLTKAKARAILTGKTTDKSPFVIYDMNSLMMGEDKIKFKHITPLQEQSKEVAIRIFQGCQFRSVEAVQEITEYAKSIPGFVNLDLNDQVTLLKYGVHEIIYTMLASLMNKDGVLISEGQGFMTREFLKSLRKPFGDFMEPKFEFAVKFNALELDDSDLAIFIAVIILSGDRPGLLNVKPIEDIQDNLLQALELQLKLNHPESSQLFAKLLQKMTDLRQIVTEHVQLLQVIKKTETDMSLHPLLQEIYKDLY

Read-out in assay [3]: Fatty acid synthase (Homo sapiens) (UniProt P49327)
Kind of assay: LTEA_HepaRG_FASN: Life Technologies and Expression Analysis (LTEA) Assay for Fatty Acid Synthase (FASN) using HepaRG (AID 2283448). The conditions noted are these: mRNA level, 48 h; actives raise or lower the signal. Summed up:
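Differentiated human HepaRG cells were exposed for 48 h in serum-free induction medium to eight half-log concentrations up to 100 uM in 0.5% DMSO, in duplicate. FASN mRNA was quantified by TaqMan qRT-PCR, normalized to ACTB/GAPDH/POLR2A, and fitted bidirectionally against DMSO.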

Read-out in assay [4]: Cyclin D2 (CCND2), CCND2 (gene 894)
The experiment in a line: LTEA_HepaRG_CCND2: Life Technologies and Expression Analysis (LTEA) Assay for Cyclin D2 (CCND2) using HepaRG (AID 2283449). The settings on record: mRNA level, 48 h; actives raise or lower the signal. Summed up:
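Read-out is CCND2 mRNA level measured by qRT-PCR in human HepaRG liver cells and normalised to three housekeeping genes. Chemicals were applied for 48 h at up to 100 uM, with gain or loss fitted relative to 0.5% DMSO.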

Read-out in assay [5]: Cyclin Dependent Kinase Inhibitor 1A (CDKN1A), CDKN1A (gene 1026)
Kind of assay: LTEA_HepaRG_CDKN1A: Life Technologies and Expression Analysis (LTEA) Assay for Cyclin Dependent Kinase Inhibitor 1A (CDKN1A) using HepaRG (AID 2283450). The settings on record: mRNA level, 48 h; actives raise or lower the signal. Summed up: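 Differentiated HepaRG cells in serum-free induction medium, exposed 48 h in duplicate to eight half-log concentrations up to 100 uM in 0.5% DMSO. mRNA measured by TaqMan qRT-PCR, normalized to ACTB, GAPDH, POLR2A; bidirectional fit versus DMSO.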

Read-out in assay [6]: Cyclin D1 (CCND1), CCND1 (gene 595)
The experiment in a line: LTEA_HepaRG_CCND1: Life Technologies and Expression Analysis (LTEA) Assay for Cyclin D1 (CCND1) using HepaRG (AID 2283451).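 On AC50: TaqMan qRT-PCR transcript level normalised to ACTB GAPDH and POLR2A housekeeping genes.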 The conditions noted are these: mRNA level, 48 h; actives raise or lower the signal. Summed up:
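Differentiated HepaRG cells exposed 48 h in serum-free induction medium to eight half-log concentrations from 100 uM top, 0.5% DMSO, duplicates. CCND1 mRNA measured by Fluidigm TaqMan qRT-PCR, normalised to ACTB, GAPDH, POLR2A; bidirectional fit.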

Read-out in assay [7]: catalase (CAT), CAT (gene 847)
Kind of assay: LTEA_HepaRG_CAT: Life Technologies and Expression Analysis (LTEA) Assay for catalase (CAT) using HepaRG (AID 2283452). The settings on record: mRNA level, 48 h; actives raise or lower the signal. Summed up:
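Expression of CAT was quantified by TaqMan qRT-PCR with ACTB/GAPDH/POLR2A normalization after 48 h chemical exposure of HepaRG. Eight-point half-log series, top 100 uM, in 0.5% DMSO; gain or loss fitted against vehicle.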

Read-out in assay [8]: Tumor necrosis factor receptor superfamily member 6 (Homo sapiens) (UniProt P25445)
Kind of assay: LTEA_HepaRG_FAS: Life Technologies and Expression Analysis (LTEA) Assay for Fas cell surface death receptor (FAS) using HepaRG (AID 2283447). The conditions noted are these: mRNA level, 48 h; actives raise or lower the signal. Summed up: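 FAS transcript level was measured by TaqMan qRT-PCR against three housekeeping genes after 48 h chemical exposure. Cells were HepaRG, 0.5% DMSO vehicle, with a top concentration of 100 uM and half-log dilutions over eight points, in duplicate.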

The nature of assay [9]: CEETOX_H295R_11DCORT: CeeTox H295R High-throughput Steroidogenesis Assay for 11-Deoxycortisol (11DCORT) (AID 2283432).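 Further: 11-deoxycortisol secreted into the medium measured by LC-MS/MS.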 The settings on record: actives raise or lower the signal. Summed up: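 H295R cells prestimulated 48 h with 10 uM forskolin, then exposed 48 h to chemical in 0.1% DMSO. 11-Deoxycortisol in medium quantified by HPLC-MS/MS after MTBE extraction; bidirectional fit versus DMSO. MTT viability read in same wells.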

Assay [10] is described as follows: CEETOX_H295R_OHPREG: CeeTox H295R High-throughput Steroidogenesis Assay for OH-Pregnenolone (OHPREG) (AID 2283434). The settings on record: actives raise or lower the signal. Summed up:
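Hormone levels in spent medium were measured by tandem mass spectrometry following liquid-liquid extraction. Cells (H295R) had been forskolin-stimulated (10 uM, 48 h) before a 48 h chemical exposure at 0.1% DMSO, with activity fitted in both directions against DMSO.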

A short description of assay [11]: CEETOX_H295R_OHPROG: CeeTox H295R High-throughput Steroidogenesis Assay for OH-Progesterone (OHPROG) (AID 2283435). The conditions noted are these: actives raise or lower the signal. Summed up:
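H295R human adrenal cells were prestimulated 48 h with 10 uM forskolin, then exposed 48 h to test chemical (0.1% DMSO final). 17alpha-hydroxyprogesterone in medium was measured by HPLC-MS/MS after MTBE extraction; bidirectional fitting vs DMSO.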

The nature of assay [12]: CEETOX_H295R_CORTIC: CeeTox H295R High-throughput Steroidogenesis Assay for Corticosterone (CORTIC) (AID 2283437).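 Further: corticosterone secreted into medium quantified by mass spectrometry.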 The settings on record: actives raise or lower the signal. Summed up: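 Corticosterone secreted into medium is measured by reverse-phase HPLC with tandem MS following liquid-liquid extraction. Cells are forskolin-stimulated (10 uM, 48 h) before 48 h test exposure; activity fitted in both directions against DMSO.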

A short description of assay [13]: CEETOX_H295R_CORTISOL: CeeTox H295R High-throughput Steroidogenesis Assay for Cortisol (AID 2283438).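 Further: cortisol secreted into medium quantified by LC-MS/MS.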 The conditions noted are these: actives raise or lower the signal. Summed up: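 H295R human adrenal cells were prestimulated 48 h with 10 uM forskolin, then exposed 48 h to test chemical (0.1% DMSO final). Medium cortisol was quantified by HPLC-MS/MS after MTBE extraction; bidirectional fitting relative to DMSO baseline.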

The nature of assay [14]: CEETOX_H295R_DOC: CeeTox H295R High-throughput Steroidogenesis Assay for DOC (AID 2283439). The conditions noted are these: actives raise or lower the signal. Summed up: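 H295R adrenal cells prestimulated 48 h with 10 uM forskolin, then exposed 48 h to test chemical (0.1% DMSO final). Medium 11-deoxycorticosterone extracted with MTBE, quantified by HPLC-MS/MS; bidirectional fit versus DMSO baseline; MTT viability in same wells.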

Assay [15] in a line: CEETOX_H295R_PROG: CeeTox H295R High-throughput Steroidogenesis Assay for Progesterone (PROG) (AID 2283442). The settings on record: actives raise or lower the signal. Summed up: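 H295R adrenal cells prestimulated 48 h with 10 uM forskolin, then exposed 48 h to test chemical in 0.1% DMSO. Progesterone in medium quantified by HPLC-MS/MS after MTBE extraction; viability checked by MTT in same wells.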

The target in assay [16] is Retinoic acid receptor RXR-alpha (Homo sapiens) (UniProt P19793). Kind of assay: OT_NURR1_NURR1RXRa_0480: Odyssey Thera (OT) 8-hour HEK293T Protein Complementation Assay for Nurr1/retinoid X receptor (RXR) (AID 2283385; active means hit-call score of the fitted dose curve at least 0.9, where 1 is the maximum). Summed up: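 HEK293T cells expressing Nurr1 and RXRα fused to reporter fragments were dosed with compound for 8 hours. Complex formation was read as fluorescence intensity and analysed as gain of signal against DMSO as baseline.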
Retinoic acid receptor RXR-alpha (Homo sapiens), sequence (P19793 whole entry, looked up, the tested form may be a part): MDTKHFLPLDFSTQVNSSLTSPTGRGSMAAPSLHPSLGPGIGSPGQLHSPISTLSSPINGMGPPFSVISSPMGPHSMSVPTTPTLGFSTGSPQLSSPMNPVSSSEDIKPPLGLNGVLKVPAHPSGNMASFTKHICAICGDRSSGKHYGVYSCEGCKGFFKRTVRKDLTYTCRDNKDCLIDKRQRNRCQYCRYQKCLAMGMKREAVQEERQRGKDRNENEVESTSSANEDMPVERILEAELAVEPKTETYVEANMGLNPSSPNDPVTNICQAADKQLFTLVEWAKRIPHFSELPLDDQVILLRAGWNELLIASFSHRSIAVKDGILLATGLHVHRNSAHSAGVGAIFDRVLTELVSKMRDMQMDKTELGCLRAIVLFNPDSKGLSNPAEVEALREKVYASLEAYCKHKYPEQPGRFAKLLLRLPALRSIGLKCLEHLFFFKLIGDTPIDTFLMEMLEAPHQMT

Assay [17] has as its target Peroxisome proliferator-activated receptor gamma (Homo sapiens) (UniProt P37231). The experiment in a line: OT_PPARg_PPARgSRC1_0480: Odyssey Thera (OT) 8-hour Protein-Complementation Assay for Peroxisome Proliferator-activated Receptor Gamma / SRC-1 Co-activator (AID 2283387; active means hit-call score of the fitted dose curve at least 0.9, where 1 is the maximum). Summed up:
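HEK293T transiently transfected with PPARg and SRC-1 fused to Venus YFP fragments, compounds 8 h at 37C. Fixed, Draq5-stained cells imaged; nuclear/cytoplasmic 488 nm fluorescence ratio over at least 350 cells per image; gain fitted versus DMSO.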

As a reminder, the AC50 is the concentration giving half of the maximal activity seen.

Fatty acid synthase (Homo sapiens), sequence (P49327 whole entry, looked up): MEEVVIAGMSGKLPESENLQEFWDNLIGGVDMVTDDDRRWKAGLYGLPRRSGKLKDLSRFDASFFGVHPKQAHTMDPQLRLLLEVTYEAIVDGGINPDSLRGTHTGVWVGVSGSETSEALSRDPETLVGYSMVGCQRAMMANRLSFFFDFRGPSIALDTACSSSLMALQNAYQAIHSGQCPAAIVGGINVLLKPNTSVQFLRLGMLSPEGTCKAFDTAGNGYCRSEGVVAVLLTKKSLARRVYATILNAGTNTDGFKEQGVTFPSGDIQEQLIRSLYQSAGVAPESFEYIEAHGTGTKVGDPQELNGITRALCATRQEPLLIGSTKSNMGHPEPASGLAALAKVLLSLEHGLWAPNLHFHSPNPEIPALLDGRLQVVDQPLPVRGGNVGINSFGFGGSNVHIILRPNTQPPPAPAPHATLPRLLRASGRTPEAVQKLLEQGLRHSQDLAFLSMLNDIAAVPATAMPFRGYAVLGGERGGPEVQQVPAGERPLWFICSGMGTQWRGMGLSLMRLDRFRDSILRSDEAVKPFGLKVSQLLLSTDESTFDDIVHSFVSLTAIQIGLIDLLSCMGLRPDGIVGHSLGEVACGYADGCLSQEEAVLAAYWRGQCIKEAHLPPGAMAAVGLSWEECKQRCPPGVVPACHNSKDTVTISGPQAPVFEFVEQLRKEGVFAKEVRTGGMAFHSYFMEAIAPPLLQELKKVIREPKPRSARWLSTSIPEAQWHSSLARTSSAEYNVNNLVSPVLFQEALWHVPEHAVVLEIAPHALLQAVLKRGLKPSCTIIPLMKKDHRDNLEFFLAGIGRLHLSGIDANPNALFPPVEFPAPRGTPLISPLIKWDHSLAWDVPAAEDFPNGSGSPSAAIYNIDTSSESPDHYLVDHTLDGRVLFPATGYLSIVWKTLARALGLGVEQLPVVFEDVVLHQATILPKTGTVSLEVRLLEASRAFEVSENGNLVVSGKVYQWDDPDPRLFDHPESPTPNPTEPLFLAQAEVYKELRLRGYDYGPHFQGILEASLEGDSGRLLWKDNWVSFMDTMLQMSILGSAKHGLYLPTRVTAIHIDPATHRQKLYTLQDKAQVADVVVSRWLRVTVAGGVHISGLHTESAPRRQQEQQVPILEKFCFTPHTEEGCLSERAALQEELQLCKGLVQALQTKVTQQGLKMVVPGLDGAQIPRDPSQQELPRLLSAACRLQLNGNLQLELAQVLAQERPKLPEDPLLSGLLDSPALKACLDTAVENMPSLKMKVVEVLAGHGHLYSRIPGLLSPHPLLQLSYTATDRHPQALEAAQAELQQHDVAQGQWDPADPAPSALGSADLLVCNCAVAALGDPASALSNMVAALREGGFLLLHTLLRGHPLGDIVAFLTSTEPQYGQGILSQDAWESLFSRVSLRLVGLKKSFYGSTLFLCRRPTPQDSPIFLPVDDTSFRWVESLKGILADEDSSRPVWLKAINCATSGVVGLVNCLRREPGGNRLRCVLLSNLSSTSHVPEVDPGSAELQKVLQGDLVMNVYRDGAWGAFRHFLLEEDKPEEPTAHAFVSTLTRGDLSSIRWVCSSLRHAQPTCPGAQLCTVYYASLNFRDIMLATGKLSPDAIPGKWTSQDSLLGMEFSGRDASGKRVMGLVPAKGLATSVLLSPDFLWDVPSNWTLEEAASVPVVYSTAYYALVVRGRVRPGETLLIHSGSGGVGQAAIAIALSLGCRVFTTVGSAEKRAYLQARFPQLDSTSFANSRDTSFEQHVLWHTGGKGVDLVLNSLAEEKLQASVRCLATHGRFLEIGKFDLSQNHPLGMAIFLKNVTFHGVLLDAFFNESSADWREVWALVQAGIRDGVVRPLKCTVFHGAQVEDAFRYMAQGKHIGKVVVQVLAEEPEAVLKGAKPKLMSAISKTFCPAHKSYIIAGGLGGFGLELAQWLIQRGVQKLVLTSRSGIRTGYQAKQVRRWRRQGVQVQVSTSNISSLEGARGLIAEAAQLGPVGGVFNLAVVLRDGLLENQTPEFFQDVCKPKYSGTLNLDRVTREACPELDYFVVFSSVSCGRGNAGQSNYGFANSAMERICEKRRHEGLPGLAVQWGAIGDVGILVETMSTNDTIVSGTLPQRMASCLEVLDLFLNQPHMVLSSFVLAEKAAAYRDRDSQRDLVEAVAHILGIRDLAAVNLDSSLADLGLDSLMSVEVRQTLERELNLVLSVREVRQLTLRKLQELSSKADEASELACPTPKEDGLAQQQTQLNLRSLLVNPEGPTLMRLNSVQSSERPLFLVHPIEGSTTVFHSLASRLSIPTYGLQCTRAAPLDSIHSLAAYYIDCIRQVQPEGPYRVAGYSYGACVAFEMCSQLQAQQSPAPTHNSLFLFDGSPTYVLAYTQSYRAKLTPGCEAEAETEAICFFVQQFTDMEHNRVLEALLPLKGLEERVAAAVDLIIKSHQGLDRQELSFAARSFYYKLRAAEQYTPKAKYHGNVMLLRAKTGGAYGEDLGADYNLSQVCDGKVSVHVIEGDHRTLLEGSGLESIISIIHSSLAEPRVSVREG

Regarding `Cc1ccc([N+](=O)[O-])cc1`, the molecule was classed as inactive in assay [1], in assay [2], in [3], in [4], in assay [5] and in [6]. Besides, the call in assay [7] was inactive.
With `ClC1=C(Cl)[C@]2(Cl)[C@H]3[C@H]([C@@H]4C=C[C@H]3C4)[C@@]1(Cl)C2(Cl)Cl`, the molecule was classed as inactive in assay [2], in assay [8], in [4], in assay [5], in [6] and in [7]. In addition, in assay [3], the AC50 was 28.7 µM (active).
As to `CCOC(=O)[C@]1(c2ccccc2)Oc2ccccc2[C@@H]1N`, the result in assay [2], in [15] and in [4] was inactive. For the same molecule, the AC50 in assay [9] was 2.19 µM (active); in assay [10] it was 1.4 µM (active); in assay [11] it was 3.16 µM (active); in assay [12], 0.33 µM (active); in [13], 2.9 µM (active); in [14], 2.52 µM (active). The AC50 in [3] is 41.6 µM (active); in assay [5], 78.3 µM (active); in assay [6], 77.5 µM (active); in assay [7] it was 88.2 µM (active).
Regarding `CCC[CH2][Sn]([Cl])([CH2]CCC)[CH2]CCC`, the molecule was classed as inactive in assay [16] and in assay [1]. Further, the AC50 is 2.86 µM (active) in assay [3], 88.1 µM (active) in assay [5], 81.2 µM (active) in assay [6] and 1.66 µM (active) in assay [7].
For `CCCCCCCCn1sccc1=O`, the AC50 in [1] is 12 µM (active); in [3], 75.1 µM (active); in assay [6] it was 83.7 µM (active); in assay [7] it was 85.6 µM (active). Moreover, the call in assay [17], in assay [2], in [8] and in assay [5] was inactive.
As for `CC(C)(C)OOC(=O)c1ccccc1`, the call in assay [2], in assay [3], in assay [5], in [6] and in [7] was inactive.
`[O-][Cl+]O`: the outcome in [17], in assay [2], in assay [3], in assay [5], in [6] and in [7] was inactive.
